In PubChem BioAssay (NCI):
Where “and” joins values, the source holds several entries; their conditions need not be identical. Equal values may be shown once. Compounds without any hit were thinned out: in the full panel of roughly 83,000, 20% have a hit.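 Note: values are percent growth. 100 is the growth of untreated cells, values between 100 and 0 indicate rising inhibition; between -100 and 0 indicates cell death.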 Calls of active or inactive are those of the source. Rule for the calls: active = growth percent below 10; inactive = the rest.

Legend:
Assay in all cases: NCI-60 one-dose screen, 48 h (100 = growth as untreated, 0 = no growth, -100 = all killed)
Conditions in all cases: 10 µM unless noted
SK-MEL-2 melanoma = tested on: SK-MEL-2 melanoma
EKVX NSCLC = tested on: EKVX NSCLC
SN12C renal = tested on: SN12C renal
UO-31 renal = tested on: UO-31 renal
TK-10 renal = tested on: TK-10 renal
ACHN renal = tested on: ACHN renal
CAKI-1 renal = tested on: CAKI-1 renal
A498 renal = tested on: A498 renal
MOLT-4 leukemia = tested on: MOLT-4 leukemia
SR leukemia = tested on: SR leukemia
RPMI-8226 leukemia = tested on: RPMI-8226 leukemia
OVCAR-8 ovarian = tested on: OVCAR-8 ovarian
OVCAR-5 ovarian = tested on: OVCAR-5 ovarian
OVCAR-4 ovarian = tested on: OVCAR-4 ovarian
SK-OV-3 ovarian = tested on: SK-OV-3 ovarian
IGROV1 ovarian = tested on: IGROV1 ovarian
OVCAR-3 ovarian = tested on: OVCAR-3 ovarian
HS 578T breast = tested on: HS 578T breast
NCI/ADR-RES ovarian = tested on: NCI/ADR-RES ovarian
CCRF-CEM leukemia = tested on: CCRF-CEM leukemia

Compound | growth (SK-MEL-2 melanoma) | growth (EKVX NSCLC) | growth (SN12C renal) | growth (UO-31 renal) | growth (TK-10 renal) | growth (ACHN renal) | growth (CAKI-1 renal) | growth (A498 renal) | growth (MOLT-4 leukemia) | growth (SR leukemia) | growth (RPMI-8226 leukemia) | growth (OVCAR-8 ovarian) | growth (OVCAR-5 ovarian) | growth (OVCAR-4 ovarian) | growth (SK-OV-3 ovarian) | growth (IGROV1 ovarian) | growth (OVCAR-3 ovarian) | growth (HS 578T breast) | growth (NCI/ADR-RES ovarian) | growth (CCRF-CEM leukemia)
S=C(S)N1CCCC1 | 98% (inactive) and 99.7% (inactive) | 114% (inactive) and 99% (inactive) | 96.4% (inactive) and 109% (inactive) | 88.3% (inactive) and 76.4% (inactive) | 96.5% (inactive) and 96.3% (inactive) | 125% (inactive) and 110% (inactive) | 124% (inactive) | 72.5% (inactive) and 102% (inactive) | 98.7% (inactive) and 107% (inactive) | 65.2% (inactive) and 83.6% (inactive) | 93% (inactive) and 91.3% (inactive) | 106% (inactive) and 94.1% (inactive) | 112% (inactive) and 113% (inactive) | 117% (inactive) and 96.8% (inactive) | 116% (inactive) and 112% (inactive) | 58.9% (inactive) and 56.5% (inactive) | 69.5% (inactive) and 100% (inactive) | 106% (inactive) | 107% (inactive) and 99.1% (inactive) | 
CC(=O)c1ccccc1O | 107% (inactive) and 98.5% (inactive) and 111% (inactive) | 99.7% (inactive) and 108% (inactive) and 104% (inactive) | 98.1% (inactive) and 104% (inactive) and 98.7% (inactive) | 80% (inactive) and 90.5% (inactive) and 68.1% (inactive) | 104% (inactive) and 95.9% (inactive) and 95.7% (inactive) | 105% (inactive) and 101% (inactive) and 104% (inactive) | 92.5% (inactive) and 99.4% (inactive) and 87.3% (inactive) | 92.5% (inactive) and 86.6% (inactive) | 88.1% (inactive) and 91.6% (inactive) and 104% (inactive) |  | 106% (inactive) and 103% (inactive) | 112% (inactive) and 101% (inactive) and 105% (inactive) | 102% (inactive) and 98.4% (inactive) and 116% (inactive) | 110% (inactive) and 107% (inactive) and 111% (inactive) |  | 102% (inactive) and 105% (inactive) and 101% (inactive) | 114% (inactive) and 109% (inactive) and 106% (inactive) |  | 100% (inactive) and 98.6% (inactive) and 103% (inactive) | 107% (inactive) and 104% (inactive) and 101% (inactive)
Cc1ccc(-c2noc(CC(=O)c3ccc([N+](=O)[O-])cc3)n2)cc1 | 110% (inactive) | 95.9% (inactive) | 94.1% (inactive) | 89.6% (inactive) | 115% (inactive) | 103% (inactive) | 97.1% (inactive) | 86.7% (inactive) | 90.5% (inactive) | 98.1% (inactive) | 116% (inactive) | 100% (inactive) | 97.5% (inactive) | 102% (inactive) | 97.6% (inactive) | 104% (inactive) | 102% (inactive) | 99.8% (inactive) | 104% (inactive) | 
CN(C)c1ccc2nc3ccc(N)cc3[n+](-c3ccccc3)c2c1 | 58.2% (inactive) | 27.8% (inactive) and 12.6% (inactive) | 6.72% (active) and -36.4% (active) | 62.1% (inactive) and 31% (inactive) | 20.6% (inactive) | 73.5% (inactive) and 30.8% (inactive) | 94.2% (inactive) and -40.5% (active) | 67.5% (inactive) and 41.8% (inactive) | 23% (inactive) and 0.316% (active) | 18.6% (inactive) and 11% (inactive) | 8.36% (active) and 13.7% (inactive) | 19.4% (inactive) and -16.6% (active) | 87.1% (inactive) and -46.4% (active) | 29.2% (inactive) and 1.54% (active) | 74.1% (inactive) and 30.9% (inactive) | 12.8% (inactive) and 13.7% (inactive) | 23.5% (inactive) and -18.1% (active) | 31.7% (inactive) and 23.4% (inactive) | 92% (inactive) and 26% (inactive) | 
O=[N+]([O-])c1ccccc1/C=N\Nc1ccccc1 | 86.9% (inactive) and 107% (inactive) | 69.3% (inactive) and 93.5% (inactive) | 84.9% (inactive) and 87.6% (inactive) | 50.6% (inactive) and 47.3% (inactive) | 118% (inactive) and 92.6% (inactive) | 61.4% (inactive) and 64.2% (inactive) | 71.9% (inactive) and 60.8% (inactive) | 79.7% (inactive) and 70.1% (inactive) | 76.4% (inactive) and 89.9% (inactive) | 98.5% (inactive) and 51.8% (inactive) | 77.5% (inactive) and 95.6% (inactive) | 91.1% (inactive) and 89.9% (inactive) | 91.1% (inactive) and 89.2% (inactive) | 82.2% (inactive) and 86.3% (inactive) | 90.6% (inactive) and 93.7% (inactive) | 74.4% (inactive) and 59.1% (inactive) | 94.5% (inactive) and 92.7% (inactive) |  | 73.3% (inactive) and 75.6% (inactive) | 
CNc1cc(-c2cccc(OC(F)(F)F)c2)nc2ccc(N3CCCC3)cc12 | 85.6% (inactive) and -78.5% (active) and -74.4% (active) | 84.1% (inactive) and 39.2% (inactive) and 11.9% (inactive) | -18.5% (active) and -44.5% (active) and -23.2% (active) | 7.85% (active) and -81.2% (active) and 26.1% (inactive) | -55% (active) and -45.4% (active) and -12% (active) | -99.6% (active) and -99.5% (active) and -98.9% (active) | 68.2% (inactive) and -88.8% (active) and -50.9% (active) | 77.2% (inactive) and 45.9% (inactive) and 47.7% (inactive) | -38.6% (active) and -30.7% (active) and 2.3% (active) | -33.9% (active) and -44.7% (active) and -14.6% (active) | -51.4% (active) and -43.5% (active) and -37.5% (active) | 34.7% (inactive) and -26.3% (active) and -2.97% (active) | 55.7% (inactive) and 12.4% (inactive) and 50% (inactive) | 53.1% (inactive) and -27.1% (active) and 22% (inactive) | 93.5% (inactive) and 55.3% (inactive) and 92.4% (inactive) | 35.5% (inactive) and -14.9% (active) and 53.2% (inactive) | 85.7% (inactive) and -90.8% (active) and 84.8% (inactive) | 88.4% (inactive) and 47.5% (inactive) and 75.7% (inactive) | 59% (inactive) and 20.9% (inactive) and 21.3% (inactive) | 
C#CCN(C)Cc1ccccc1 | 97.5% (inactive) and 104% (inactive) | 104% (inactive) and 95.2% (inactive) | 95.7% (inactive) and 82.5% (inactive) | 87.2% (inactive) and 93.2% (inactive) | 101% (inactive) and 231% (inactive) | 97.5% (inactive) and 105% (inactive) | 99% (inactive) and 69.1% (inactive) | 126% (inactive) and 96.3% (inactive) | 106% (inactive) and 101% (inactive) | 108% (inactive) and 101% (inactive) | 98.2% (inactive) and 107% (inactive) | 101% (inactive) and 98% (inactive) | 116% (inactive) | 112% (inactive) and 114% (inactive) | 104% (inactive) and 103% (inactive) | 103% (inactive) and 120% (inactive) | 111% (inactive) and 104% (inactive) | 119% (inactive) and 96.1% (inactive) | 101% (inactive) and 102% (inactive) | 
